An excerpt weighted towards active compounds, which were near 3.9% of everything screened.
Anthrax LF prot = Bacillus anthracis LF protease inhibitors, primary screen, biochemical, multiplex microsphere, MLPCN library. Lethal factor (Bacillus anthracis), P15917. multiplex microsphere protease cleavage assay. inhibition, % at 10 µM. 360,000 tested, 0.12% active. AID 588501, 2011; also: plate controls were buffer without enzyme for full effect and enzyme alone for no effect
BoNT-A LC inh2 = BoNT/A light chain protease inhibitors, primary screen, biochemical, flow cytometry, MLPCN library; AID 588499, 2011; 360,000 tested, 0.17% active; inhibition, % at 10 µM; multiplex microsphere protease substrate cleavage; also: plate controls were buffer without enzyme for full effect and enzyme alone for no effect
DUSP3 inh = VHR1 phosphatase inhibitors, primary screen, biochemical, absorbance, uHTS; Dual specificity protein phosphatase 3 (Homo sapiens), P51452; recombinant VHR phosphatase, pNPP absorbance; inhibition, % at 13.3 µM; 290,000 tested, 0.52% active; in the data active = inhibition above about 50%
Autofluor counter = flagged as autofluorescent in microsphere protease counterscreen. compound autofluorescence counterscreen, microsphere flow cytometry; active compounds read high. fluorescence intensity (test concentration not listed). 360,000 tested, 3.1% active; in the data active = fluorescence intensity above about 16000; inconclusive = no clear call, values can overlap the other calls
SARS 3CLpro inh = SARS-CoV 3CLpro protease inhibitors, primary screen, biochemical, quenched FRET; Replicase polyprotein 1ab (Severe acute respiratory syndrome coronavirus), P0C6X7; recombinant SARS-CoV 3CLpro, quenched FRET peptide cleavage; inhibition, % at 6 µM; 290,000 tested, 0.14% active; AID 1706, 2009; in the data active = inhibition above about 12%
BoNT-F LC inh = BoNT/F light chain protease inhibitors, primary screen, biochemical, flow cytometry, MLPCN library. Multiplex microsphere protease cleavage assay. 360,000 tested, 0.22% active. inhibition, % at 10 µM; in the data active = inhibition above about 35%, passing the limit was not always enough; inconclusive = no clear call, values can overlap the other calls; also: plate controls were buffer without enzyme for full effect and enzyme alone for no effect
* marks the source's active call; other numbers are inactive results. Rule as the data show it, unless noted: active = inhibition above about 30%; inconclusive = no clear call, values can overlap the other calls; inactive = below that.

What do the screens show for `CCCCC(=O)Nc1nn(CC(C)C)c2nc3ccccc3cc12`?
Anthrax LF prot: -6.3; BoNT-A LC inh2: inconclusive; DUSP3 inh: 7.1; Autofluor counter: 21680*; SARS 3CLpro inh: 3.1; BoNT-F LC inh: -1.9

Results for CCCNC(=O)c1ccc(N2CCC3(CC2)CC(c2cccc(Br)c2)=NO3)c([N+](=O)[O-])c1 ?
Anthrax LF prot: 0.8; BoNT-A LC inh2: -1.0; DUSP3 inh: 9.5; Autofluor counter: 3702; SARS 3CLpro inh: 8.6; BoNT-F LC inh: -1.4

What do the screens show for `Cn1c(SCc2ccc(Cl)cc2)nc(C(F)(F)F)cc1=O`?
Anthrax LF prot: -4.4; BoNT-A LC inh2: -2.2; DUSP3 inh: -15.3; Autofluor counter: 20153*; SARS 3CLpro inh: -2.6; BoNT-F LC inh: -6.5

How did COc1ccc(OC)c(-c2cc(C(=O)Nc3c(C)nn(Cc4ccccc4Cl)c3C)no2)c1 do in these assays?
Anthrax LF prot: -5.4; BoNT-A LC inh2: -1.2; DUSP3 inh: 15.1; Autofluor counter: 12387; SARS 3CLpro inh: 2.6; BoNT-F LC inh: -9.2

What do the screens show for `O=C(NCc1ccco1)C(=O)N1CCCC1`?
Anthrax LF prot: -5.6; BoNT-A LC inh2: -1.3; DUSP3 inh: -0.9; Autofluor counter: 6465; SARS 3CLpro inh: -1.1; BoNT-F LC inh: -13.5

What do the screens show for `CCN(C(=O)COC(=O)CCc1ccccc1)c1ccccc1`?
Anthrax LF prot: -1.5; BoNT-A LC inh2: 1.6; DUSP3 inh: 1.4; Autofluor counter: 4643; SARS 3CLpro inh: 4.6; BoNT-F LC inh: -8.3

How did CC1CN(S(=O)(=O)N(C)C)CCN1S(=O)(=O)N(C)C (configuration not stated) do in these assays?
Anthrax LF prot: 0.1; BoNT-A LC inh2: 1.0; DUSP3 inh: 27.3; Autofluor counter: 19855*; SARS 3CLpro inh: 1.0; BoNT-F LC inh: 0.8

What do the screens show for `O=C(CN1CCN(c2ccccn2)CC1)N1c2ccccc2CCc2ccccc21`?
Anthrax LF prot: -2.7; BoNT-A LC inh2: -0.4; DUSP3 inh: 4.4; Autofluor counter: 20825*; SARS 3CLpro inh: -3.9; BoNT-F LC inh: -0.8

How did CC(C)NC(=O)/C(=C\c1cccc([N+](=O)[O-])c1)NC(=O)c1ccccc1 do in these assays?
Anthrax LF prot: -2.1; BoNT-A LC inh2: 2.0; DUSP3 inh: 9.6; Autofluor counter: 22798*; SARS 3CLpro inh: -2.8; BoNT-F LC inh: -1.4

Results for Cc1ccc(-c2n[nH]c(=O)c3ccccc23)cc1S(=O)(=O)NCCN1CCOCC1 ?
Anthrax LF prot: 0.7; BoNT-A LC inh2: 0.1; DUSP3 inh: 13.4; Autofluor counter: 3844; SARS 3CLpro inh: 5.8; BoNT-F LC inh: 8.7

Results for CCn1nc(C)c(NC(=O)c2cc(Br)ccc2Cl)c1C ?
Anthrax LF prot: -5.2; BoNT-A LC inh2: 0.3; DUSP3 inh: 11.8; Autofluor counter: 19900*; SARS 3CLpro inh: -1.8; BoNT-F LC inh: -0.8

How did Cc1ccc(C(=O)NCc2ccco2)cc1S(=O)(=O)Nc1cccc(Cl)c1 do in these assays?
Anthrax LF prot: -0.6; BoNT-A LC inh2: inconclusive; DUSP3 inh: 18.6; Autofluor counter: 21942*; SARS 3CLpro inh: -3.4; BoNT-F LC inh: 2.1

What do the screens show for `C=CCNC(=O)CCNS(=O)(=O)c1ccc(Br)cc1`?
Anthrax LF prot: -4.8; BoNT-A LC inh2: 2.0; DUSP3 inh: 32.6; Autofluor counter: 22875*; SARS 3CLpro inh: -8.3; BoNT-F LC inh: 0.1

How did Cc1cc(NS(=O)(=O)c2ccc(NC(=O)Nc3cccc(Cl)c3)cc2)no1 do in these assays?
Anthrax LF prot: -8.5; BoNT-A LC inh2: -0.4; DUSP3 inh: 6.2; Autofluor counter: 9992; SARS 3CLpro inh: 6.0; BoNT-F LC inh: -1.4

Results for Cc1ccc(OCCNC(=O)c2cc(=O)[nH]c3ccccc23)cc1 ?
Anthrax LF prot: -0.6; BoNT-A LC inh2: -1.8; DUSP3 inh: 10.6; Autofluor counter: 4503; SARS 3CLpro inh: 2.8; BoNT-F LC inh: -1.9

How did CCC(C(=O)Nc1cnccn1)c1ccccc1 (configuration not stated) do in these assays?
Anthrax LF prot: 0.1; BoNT-A LC inh2: -2.1; DUSP3 inh: -12.4; Autofluor counter: 24267*; SARS 3CLpro inh: -5.5; BoNT-F LC inh: -5.0
